Rows were chosen to be rich in hits. Some 2.9% of all compounds tested hit in one or more screens of this group.
FAS TE block: FAS thioesterase domain inhibitors, primary screen, biochemical, fluorescence intensity, uHTS. Fatty acid synthase (Homo sapiens), P49327. recombinant FAS-TE, OMFH fluorogenic substrate, fluorescence endpoint. inhibition, % at 15 µM. 0.67% of 360,000 active. AID 602261, 2012;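 active means compounds whose normalised, plate-corrected inhibition of enzyme fluorescence in the single-dose primary screen is 50% or more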
proKLK7 act: proKLK7 zymogen activators, primary screen, biochemical, fluorescence intensity; activation, % at 7 µM; Kallikrein-7 (Homo sapiens), P49862; purified proKLK7, EDANS-DABCYL substrate fluorescence; 100% is mature enzyme control, 0% vehicle; 0.9% of 370,000 active; AID 652039, 2013;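 active means activation above the mean of all tested compounds plus 3 SD, computed per campaign excluding outliers beyond control limits, cut at about 13% in these data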
Target sequence (P49862 whole entry, looked up): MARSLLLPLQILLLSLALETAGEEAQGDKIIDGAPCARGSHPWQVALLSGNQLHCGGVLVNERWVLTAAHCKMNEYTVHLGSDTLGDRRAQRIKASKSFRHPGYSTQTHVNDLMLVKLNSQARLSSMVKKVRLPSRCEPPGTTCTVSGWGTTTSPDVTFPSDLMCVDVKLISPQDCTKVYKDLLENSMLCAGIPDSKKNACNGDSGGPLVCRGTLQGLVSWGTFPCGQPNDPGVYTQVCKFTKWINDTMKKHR
GAA850 FXN act: FXN promoter activators, primary screen, cell-based, luciferase luminescence, HEK293 lucGAA850; HEK293 lucGAA850 FXN promoter luciferase reporter, 24 h; percent of 10 µM SAHA response; activation, % at 6 µM; 0.56% of 360,000 active;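 active means activation above the average of all compounds screened plus 3 SD, cutoff fixed separately per campaign, cut at about 7.5% in these data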
SMARCA2 activ: SMARCA2 (BRM) function activators, primary screen, cell-based, luminescence, high throughput. activation, % at 9.1 µM. AID 652017, 2013. MG213 cells, MMTV-luciferase reporter, dexamethasone, overnight. 1% of 370,000 active; in the data active means activation above about 7.8%
A number is an active result; - = inactive; . = no result shown.

SMILES	FAS TE block	proKLK7 act	GAA850 FXN act	SMARCA2 activ
Cc1nc(-c2ccc(S(=O)(=O)Nc3cccc(Cl)c3)cc2)co1	-	-	-	-
COc1ccc2c(c1)C(c1cccs1)=NNC(c1ccncc1)=N2	-	-	9.4	-
N#Cc1c(SCC(=O)Nc2ccc(Cl)cc2Cl)sc2c(O)cc(=O)[nH]c12	-	-	-	7.8
CN(CC(=O)Nc1cccc(S(=O)(=O)NC2=NCCCCC2)c1)Cc1ccc(C(C)(C)C)cc1	66	-	-	-
O=C1C(Cc2ccccc2)Nc2ncnc(N3CCc4ccccc4C3)c2N1Cc1ccc(Cl)cc1 (stereo unspecified)	55	.	-	.
COc1ccc(/C=C/c2ccc3cccc(O)c3n2)c(OC)c1OC	-	-	8.9	-
COc1cccc2[nH]c3c(N4CCCCC4)ncnc3c12	-	-	-	-
C=CCn1c(C)csc1=Nc1ccc(C(C)=O)cc1	-	-	-	-
O=C(C1COc2ccccc2O1)N1CCCC1 (stereo unspecified)	-	-	-	-
Cc1ccc(-c2nn(CCC(=O)Nc3cccnc3)c(=O)c3ccccc23)cc1	-	-	-	-
O=C(NC1CCCC(C(F)(F)F)C1)c1ccc([N+](=O)[O-])o1 (stereo unspecified)	-	-	-	7.9
CO/N=C/C(C(C)=O)C(=O)Nc1ccc(Cl)cc1Cl (stereo unspecified)	-	-	-	-
O=C(Nc1cccc(O)c1)C(=O)Nc1ccccn1	-	-	-	-
Cc1nn2c(-c3ccc(S(=O)(=O)N4CCN(CCO)CC4)o3)nnc2c2ccccc12	-	-	-	-
COCCCNC(=O)c1cc(C)nn1-c1ccccc1	-	-	-	-
N#CCC(=O)Nc1ccc(C(=O)OCC(=O)c2c[nH]c3ccccc23)cc1	-	-	-	7.9
CCc1ccc2nc(/N=C(\N)NC(=O)c3ccccc3)nc(C)c2c1	-	-	-	7.9
CCOCCCNc1nc2ccccc2[nH]1	-	-	-	-
Cc1ccc(C)c(OCCC(=O)OCC(=O)c2c(N)n(C)c(=O)n(C)c2=O)c1	-	-	-	-
NS(=O)(=O)c1ccc(NC(=S)NC2CCCC2)cc1	-	-	-	-
CCC(C)(C)n1nnnc1C(c1cc2cc(C)ccc2[nH]c1=O)N1CCCC1 (stereo unspecified)	-	-	10.0	-
Cc1ccc(N2CC(C(=O)Nc3nnc(SCC(N)=O)s3)CC2=O)cc1C (stereo unspecified)	-	-	-	-
O=C(CSc1cccc2cccnc12)OCC(=O)c1ccccc1	-	73	-	-
COc1ccc(-c2ncncc2-c2ccc(OC)c(OC)c2)c(O)c1	-	-	-	-
C[C@H](O)[C@@H]1C(=O)N2CCc3ccc(N4CCN(C)CC4)cc3[C@@H]2C[C@@H]1N(C)C(=O)NC1CCCCC1	-	-	-	7.9
SMILES	FAS TE block	proKLK7 act	GAA850 FXN act	SMARCA2 activ
COc1ccc(-c2cn3cccnc3n2)cc1NC(=O)c1ccc(Br)o1	-	-	-	-
CC(=O)N1CCc2c(sc(NC(=O)CN3C(=O)CCC3=O)c2C(N)=O)C1	-	-	-	-
Nc1ccccc1NC1=CC(=O)CC(c2ccco2)C1 (stereo unspecified)	-	-	-	7.9
Cn1nc(C(=O)NNC(=O)c2ccccc2F)c2ccccc2c1=O	-	-	-	-
CCN1CCN(C(=O)c2cnn3c(C(F)F)cc(-c4ccc(C)cc4)nc23)CC1	-	12.9	-	-
Cc1cccc([C@@H]2[C@@H]3C(=O)N(Cc4ccccc4)C(=O)[C@@H]3[C@]3(Cc4ccccc4)C(=O)N(c4cccc(Cl)c4)C(=O)N23)c1	81.6	-	-	-
C(=N\Nc1ncnc2sc3c(c12)CCC3)/c1cccs1	-	-	13	-
